This is part of a sample that, as a whole, favours compounds with a hit. Of some 83,000 tested, about 20% had one in any assay.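 48-hour exposure, single concentration, 96-well plates; percent growth endpoint where 0 means no net growth. Active: below 10.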 Unmarked numbers belong to inactive results. Active and inactive are the calls of the source.

The experiment deals with SW-620 colon. In words: NCI-60 one-dose screen, 48 h (100 = growth as untreated, 0 = no growth, -100 = all killed). The settings on record: 10 µM unless noted.
`C=C(C)[C@@H]1CC[C@]2(C(=O)OC)CC[C@]3(C)[C@H](CC[C@@H]4[C@@]5(C)CC/C(=N\OCCC(=NCCC#N)NOCCC#N)C(C)(C)[C@@H]5CC[C@]43C)[C@@H]12`: the growth was 22% [100 µM].

For `CCCCN(CC)CC(CC)Nc1cc(OC)cc2cccnc12` (stereo unspecified), the growth was 108%.

As for `COc1ccccc1S(=O)Nc1ccccc1` (stereo unspecified), the growth is 72%.

On to `COc1cc(Cl)cc(-c2nn(C(=O)NS(=O)(=O)c3ccccc3)cc2-c2ccncc2)c1`, for which the growth is 114%.

On to `COc1ccc(CC(C#N)c2ccc(Cl)cc2)cc1` (stereo unspecified), for which the growth is 49%.

Turning to `COc1cc2c(c(OC)c1OC)-c1cc(I)c(O)cc1[C@@H](NC(C)=O)CC2`, the growth was 31.4%.

With `O=C(O)CSCc1nnc2n(Cc3ccccc3)c(=O)c3c4c(sc3n12)CCCC4`, the growth is 107%.

For the compound `COc1ccc(C2NC(=O)C(C#N)c3c2sc2c(F)cccc32)cc1` (stereo unspecified), the growth was 24.4%.

With `CCN=C1C=CC(=C(c2ccc(N(CC)CC)cc2)c2ccc(N(CC)CC)cc2)c2ccccc21`, the growth is -42.9% (active).

As for `CC1(C)C(=NO)C(C)(C)C1=NO`, the growth was 100%.

As for `Cc1cc(SC#N)ncn1`, the growth was 106%.

With `COCc1nc2ccccc2[nH]1`, the growth is 106%.

Take `CCN1CCN(CC(=O)Nc2nc3ccc(NCc4ccc(Cl)cc4)cc3s2)CC1`: the growth is 22%.

On to `C=C(C)C1CCC2(C(=O)O)CCC3(C)C(CCC4C5(C)CCC(OC(=O)NCc6ccccc6)C(C)(C)C5CCC43C)C12` (stereo unspecified), for which the growth is 34.9%.

Turning to `CCc1ccc(C2=C/C(=C/c3ccccc3)C(=O)N2CCc2ccc(S(N)(=O)=O)cc2)cc1`, the growth was 106%.

As for `CCN(CC)c1ccc2cc(NC(=O)OCCNC(=O)CCNC(=O)[C@H](CC(C)C)NC(=O)C(C)(C)NC(=O)C(C)(C)NC(=O)[C@H](CC(C)C)NC(=O)CCNC(=O)C(C)(C)NC(=O)[C@H](CC(C)C)NC(=O)CCNC(=O)[C@@](C)(CC)NC(=O)[C@H](C)NC(=O)CCNC(=O)C(C)(C)NC(=O)[C@H](C)NC(=O)[C@@H]3CCCN3C(=O)[C@@](C)(CC)NC(=O)[C@H](Cc3ccccc3)NC(=O)C3CCCN3C(=O)C(C)(C)NC(=O)C3CCCN3C(=O)C(C)(C)NC(C)=O)c(=O)oc2c1` (stereo partly specified), the growth is -77.4% (active).

With `COC(=O)c1cc2c(=O)[nH]cc3c2c(n1)CCC3`, the growth was 103%.

As for `C=C(CC(=O)OC)C(C)=O`, the growth is 102%.

On to `COc1ccc2c(c1)c(-c1noc(C(=O)c3cn(C)c4ncc(Br)cc34)n1)cn2C`, for which the growth was 43.6%.

`CC(C)(C)OC(=O)N1C=C/C(=C\Cn2cc(-c3ccccc3)nn2)CC1`: the growth was 93.8%.

For `COc1cc2c(c(OC)c1OC)-c1ccc(NNC(N)=S)c(=O)cc1[C@@H](NC(C)=O)CC2`, the growth is 24.9%.

Take `CC(C)OC(=O)Nc1cc(F)ccc1F`: the growth was 99.8%.

With `C=C(C)[C@@H]1CC[C@]2(C)[C@H](CC[C@@H]3[C@@H]([C@@](C)(O)CCC=C(C)C)CC[C@]32C)[C@@]1(C)CCC(=O)O`, the growth is 0.938% [100 µM] (active).

On to `COc1cc(-c2cc(-c3ccc(Nc4ncnc5cc(Cl)ccc45)cc3)nc(N3CCCCC3)n2)cc(OC)c1OC`, for which the growth was 97.7%.

For `Cc1ccc(NC(=S)/N=c2/n(-c3ccccc3)nc3n2CCN3C2=NCCN2)cc1`, the growth is 97%.

On to `COc1c(B(O)O)cccc1-c1nc2ccc3[nH]ncc3c2c2c1CCC2`, for which the growth is 54.8%.

For the compound `O=C1Nc2ccccc2/C1=C/C(=O)c1ccc(N2CCCC2)cc1`, the growth was 5.46% (active).

Consider `COc1cc(C(=O)/C=C/c2c(-c3ccc(F)cc3)nc3sccn23)cc(OC)c1OC`, for which the growth was 13.7%.

Consider `COc1ccc(C2CC(c3cc(OC)c(OC)c(OC)c3)=NN2C(C)=O)cc1OCC(=O)Nc1nc2ccc(C(F)(F)F)cc2s1` (stereo unspecified), for which the growth is 84.7%.

In the case of `CN(C)c1cc(NN=C(c2ccc(O)cc2)c2ccc(O)cc2)c([N+](=O)[O-])cc1[N+](=O)[O-]`, the growth is 108%.

`CC[C@@](C)(NC(=O)[C@H](C)NC(=O)CCNC(=O)C(C)(C)NC(=O)[C@H](C)NC(=O)[C@@H]1CCCN1C(=O)[C@@](C)(CC)NC(=O)[C@H](Cc1ccccc1)NC(=O)C1CCCN1C(=O)C(C)(C)NC(=O)C1CCCN1C(=O)C(C)(C)NC(C)=O)C(=O)NCCC(=O)N[C@@H](CC(C)C)C(=O)NC(C)(C)C(=O)NCCC(=O)N[C@@H](CC(C)C)C(=O)NC(C)(C)C(=O)NC(C)(C)C(=O)N[C@@H](CC(C)C)C(=O)NCCC(=O)NCO` (stereo partly specified): the growth is -79.2% (active).

The record behind these values is PubChem BioAssay (NCI).
